Assay [1] deals with human RAR-related Orphan Receptor gamma (RORg), RORC (gene 6097) (UniProt P51449). As to the kind of experiment: ATG_RORg_TRANS: Attagene TRANS-FACTORIAL HepG2 Assay for human RAR-related Orphan Receptor gamma (RORg) (AID 2283011; active = hit-call score of the fitted dose curve at least 0.9, where 1 is the maximum). In short, it runs like this:
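Reporter transcripts from a transfected RORg-GAL4 chimera in HepG2 cells were quantified 24 h after dosing by RT-PCR, 6-FAM labelling, HpaI digestion and capillary electrophoresis; increases over DMSO baseline were fitted.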

Assay [2] deals with Retinoic acid receptor RXR-alpha (Homo sapiens) (UniProt P19793). As to the kind of experiment: ATG_RXRa_TRANS: Attagene TRANS-FACTORIAL HepG2 Assay for human Retinoid X Receptor alpha (RXRa) (AID 2283012; active = hit-call score of the fitted dose curve at least 0.9, where 1 is the maximum). A digest of the protocol:
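Chimeric NR-GAL4 trans-activation in HepG2, 24 h treatment; reporter transcripts quantified by fluorescence on capillary electrophoresis, analysed for upward change from DMSO.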

Assay [3] has as its target human Thyroid Receptor alpha (THRa1), THRA (gene 7067) (UniProt P10827). As to the kind of experiment: ATG_THRa1_TRANS: Attagene TRANS-FACTORIAL HepG2 Assay for human Thyroid Receptor alpha (THRa1) (AID 2283014; active = hit-call score of the fitted dose curve at least 0.9, where 1 is the maximum). A digest of the protocol:
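Transcripts from GAL4-UAS-driven reporters, measured after 24 h compound exposure by RT-PCR plus capillary electrophoresis of 6-FAM-labeled fragments, were fitted for gain of signal relative to DMSO. Cells: transiently transfected HepG2 expressing NR-Gal4 chimeras.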

Read-out in assay [4]: E-selectin (Homo sapiens) (UniProt P16581)
As to the kind of experiment: BSK_3C_Eselectin: BioMAP Diversity Plus: 3C Assay for Eselectin Biomarker Activity (AID 2283015).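 For outcome: cell surface E-selectin protein quantified by ELISA 24 h after dosing.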 The settings on record: primary human endothelial cells (HUVEC); actives raise or lower the signal. In short, it runs like this: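 E-selectin ELISA readout, fitted bidirectionally relative to DMSO, taken 24 h post-dosing in HUVEC cultures of the 3C system. Overt cytotoxicity tracked with sulforhodamine B staining of parallel wells.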

Read-out in assay [5]: Interleukin-1 alpha (IL1a), IL1A (gene 3552)
As to the kind of experiment: BSK_BE3C_IL1a: BioMAP Diversity Plus: BE3C Assay for Interleukin-1 alpha (IL1a) Biomarker Activity (AID 2283016). The settings on record: primary human bronchial epithelial cells; actives raise or lower the signal. A digest of the protocol: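 Measured in human lung primary bronchial epithelial cells: IL-1a by ELISA at 24 h after dosing, with bidirectional fitting against DMSO.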

Read-out in assay [6]: Monocyte Chemoattractant Protein-1 (MCP1), CCL2 (gene 6347)
As to the kind of experiment: BSK_3C_MCP1: BioMAP Diversity Plus: 3C Assay for Monocyte Chemoattractant Protein-1 (MCP1) Biomarker Activity (AID 2283017). The settings on record: primary human endothelial cells (HUVEC); actives raise or lower the signal. In short, it runs like this:
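MCP-1 was measured by ELISA 24 h after dosing in primary HUVEC 3C cultures and fitted in both directions relative to DMSO; cytotoxicity was checked by SRB total-protein staining in parallel wells.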

Read-out in assay [7]: Monocyte Chemoattractant Protein-1 (MCP1), CCL2 (gene 6347)
As to the kind of experiment: BSK_4H_MCP1: BioMAP Diversity Plus: 4H Assay for Monocyte Chemoattractant Protein-1 (MCP1) Biomarker Activity (AID 2283018). The settings on record: primary human endothelial cells (HUVEC); actives raise or lower the signal. In short, it runs like this: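 Primary human umbilical vein endothelium is exposed to chemical for 24 h before MCP-1 is assayed by ELISA. Concentration-response fitted bidirectionally relative to DMSO.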

Read-out in assay [8]: Human Leukocyte Antigen - DR isotype (HLADR), HLA-DRA (gene 3122)
As to the kind of experiment: BSK_3C_HLADR: BioMAP Diversity Plus: 3C Assay for Human Leukocyte Antigen - DR isotype (HLADR) Biomarker Activity (AID 2283019).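 For outcome: ELISA of cell-surface HLA-DR on HUVEC 24 h after dosing.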 To be noted: primary human endothelial cells (HUVEC); actives raise or lower the signal. In short, it runs like this:
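Bidirectional fitting against DMSO was applied to the HLA-DR ELISA signal from human umbilical vein endothelial cells, 24 h post-dose. Cytotoxicity came from parallel SRB total-protein staining; 3C proliferation was counted by SRB at 48 h.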

Read-out in assay [9]: Interleukin-8 (IL8), CXCL8 (gene 3576)
As to the kind of experiment: BSK_3C_IL8: BioMAP Diversity Plus: 3C Assay for Interleukin-8 (IL8) Biomarker Activity (AID 2283020). The settings on record: primary human endothelial cells (HUVEC); actives raise or lower the signal. In short, it runs like this:
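Using DMSO-treated wells as the baseline, bidirectional curve fitting was applied to ELISA-measured IL-8 from human umbilical vein endothelial cultures sampled 24 h after compound addition.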

Assay [10] addresses human Retinoid X Receptor beta (RXRb), RXRB (gene 6257) (UniProt P28702). As to the kind of experiment: ATG_RXRb_TRANS: Attagene TRANS-FACTORIAL HepG2 Assay for human Retinoid X Receptor beta (RXRb) (AID 2283013; active = hit-call score of the fitted dose curve at least 0.9, where 1 is the maximum). A digest of the protocol: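 After a 24 h incubation with test chemical, transfected HepG2 cells carrying NR-Gal4 fusions and GAL4-UAS reporter transcription units yield RNA whose reporter cDNA is FAM-labelled, HpaI-cut and sized by capillary electrophoresis; increases over DMSO are scored.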

This passage reports outcome and AC50 results from PubChem BioAssay (EPA / NIEHS).

Records with an inconclusive call do not appear. The source holds several records for some structures; these can differ, active in one and inactive in another. The source made the active and inactive calls. Rule for the calls, unless noted: active = hit-call score of the fitted dose curve at least 0.9, where 1 is the maximum; inactive = score below 0.9.

As usually defined, the AC50 is the concentration giving half of the maximal activity seen.

Chain of E-selectin (Homo sapiens) (P16581 whole entry, looked up): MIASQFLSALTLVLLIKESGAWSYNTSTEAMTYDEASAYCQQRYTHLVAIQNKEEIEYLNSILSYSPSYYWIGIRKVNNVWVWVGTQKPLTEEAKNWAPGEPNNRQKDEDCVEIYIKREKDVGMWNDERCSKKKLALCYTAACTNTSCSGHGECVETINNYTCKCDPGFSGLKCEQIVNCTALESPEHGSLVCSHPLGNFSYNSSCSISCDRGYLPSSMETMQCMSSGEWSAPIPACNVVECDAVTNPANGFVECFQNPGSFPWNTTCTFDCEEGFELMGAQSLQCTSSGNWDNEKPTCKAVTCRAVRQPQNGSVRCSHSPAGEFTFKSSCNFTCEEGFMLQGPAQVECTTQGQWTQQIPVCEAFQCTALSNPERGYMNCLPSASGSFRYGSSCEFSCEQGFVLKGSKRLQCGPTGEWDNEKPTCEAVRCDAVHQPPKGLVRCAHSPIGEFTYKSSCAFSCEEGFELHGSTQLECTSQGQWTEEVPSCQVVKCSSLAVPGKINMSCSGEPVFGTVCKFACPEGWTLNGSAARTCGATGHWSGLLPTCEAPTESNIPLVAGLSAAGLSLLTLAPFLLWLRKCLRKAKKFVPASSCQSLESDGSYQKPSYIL
Chain of Retinoic acid receptor RXR-alpha (Homo sapiens) (P19793 whole entry, looked up, the tested form may be a part): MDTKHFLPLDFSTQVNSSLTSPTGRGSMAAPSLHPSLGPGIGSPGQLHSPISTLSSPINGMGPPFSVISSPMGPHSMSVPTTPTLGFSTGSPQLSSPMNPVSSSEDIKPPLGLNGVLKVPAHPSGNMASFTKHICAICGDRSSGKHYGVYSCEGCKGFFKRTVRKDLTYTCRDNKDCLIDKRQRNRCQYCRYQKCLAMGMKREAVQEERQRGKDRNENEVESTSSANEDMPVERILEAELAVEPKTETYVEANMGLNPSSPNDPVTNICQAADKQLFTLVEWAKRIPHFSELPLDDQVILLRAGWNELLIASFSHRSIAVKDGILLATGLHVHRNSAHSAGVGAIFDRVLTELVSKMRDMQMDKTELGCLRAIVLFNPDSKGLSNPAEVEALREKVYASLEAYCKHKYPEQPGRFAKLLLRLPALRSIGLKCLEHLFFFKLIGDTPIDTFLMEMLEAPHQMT
Chain of human Retinoid X Receptor beta (RXRb), RXRB (gene 6257) (P28702 whole entry, looked up, the tested form may be a part): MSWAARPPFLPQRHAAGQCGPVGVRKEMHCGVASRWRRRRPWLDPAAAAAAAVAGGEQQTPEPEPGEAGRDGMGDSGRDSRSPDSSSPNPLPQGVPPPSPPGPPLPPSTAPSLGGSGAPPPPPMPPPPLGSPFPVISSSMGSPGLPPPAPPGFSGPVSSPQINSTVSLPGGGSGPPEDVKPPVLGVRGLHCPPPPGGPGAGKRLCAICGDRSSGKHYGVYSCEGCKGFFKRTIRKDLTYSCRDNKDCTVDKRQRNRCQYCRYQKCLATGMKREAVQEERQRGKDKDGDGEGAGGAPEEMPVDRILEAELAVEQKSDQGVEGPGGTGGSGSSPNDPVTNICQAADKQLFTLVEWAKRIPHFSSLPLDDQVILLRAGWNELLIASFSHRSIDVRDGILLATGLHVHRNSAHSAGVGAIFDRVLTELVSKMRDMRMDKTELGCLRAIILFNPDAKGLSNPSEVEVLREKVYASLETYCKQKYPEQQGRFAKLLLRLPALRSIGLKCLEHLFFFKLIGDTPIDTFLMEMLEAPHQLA
Chain of human RAR-related Orphan Receptor gamma (RORg), RORC (gene 6097) (P51449 whole entry, looked up, the tested form may be a part): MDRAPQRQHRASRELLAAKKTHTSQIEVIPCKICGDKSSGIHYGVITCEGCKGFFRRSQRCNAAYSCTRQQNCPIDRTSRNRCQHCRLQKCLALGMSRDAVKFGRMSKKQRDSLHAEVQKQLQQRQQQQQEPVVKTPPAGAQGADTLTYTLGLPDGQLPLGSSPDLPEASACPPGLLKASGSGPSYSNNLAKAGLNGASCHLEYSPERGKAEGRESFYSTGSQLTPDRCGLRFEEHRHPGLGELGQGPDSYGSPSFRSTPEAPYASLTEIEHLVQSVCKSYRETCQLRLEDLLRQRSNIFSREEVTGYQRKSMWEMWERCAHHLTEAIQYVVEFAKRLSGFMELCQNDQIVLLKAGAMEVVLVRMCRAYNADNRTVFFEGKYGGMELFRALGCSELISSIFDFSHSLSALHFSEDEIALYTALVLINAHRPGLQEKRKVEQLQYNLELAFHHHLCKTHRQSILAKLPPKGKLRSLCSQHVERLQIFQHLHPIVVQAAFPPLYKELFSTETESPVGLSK
Chain of human Thyroid Receptor alpha (THRa1), THRA (gene 7067) (P10827 whole entry, looked up, the tested form may be a part): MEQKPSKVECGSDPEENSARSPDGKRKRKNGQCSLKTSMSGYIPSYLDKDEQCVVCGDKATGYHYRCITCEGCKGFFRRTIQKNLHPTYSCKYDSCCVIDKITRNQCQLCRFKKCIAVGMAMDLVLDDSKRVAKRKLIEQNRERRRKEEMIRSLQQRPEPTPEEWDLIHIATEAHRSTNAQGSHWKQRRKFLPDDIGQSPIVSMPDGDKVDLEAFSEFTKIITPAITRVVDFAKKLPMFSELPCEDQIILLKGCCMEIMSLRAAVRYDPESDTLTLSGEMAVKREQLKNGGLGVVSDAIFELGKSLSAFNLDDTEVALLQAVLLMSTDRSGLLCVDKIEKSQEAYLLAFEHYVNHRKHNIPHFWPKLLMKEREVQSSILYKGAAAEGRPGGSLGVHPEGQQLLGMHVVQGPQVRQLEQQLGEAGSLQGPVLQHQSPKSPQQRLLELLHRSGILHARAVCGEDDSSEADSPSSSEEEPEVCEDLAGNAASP

With `CN1CSC(=S)N(C)C1`, the compound was classed as inactive in [1], in [2], in [3], in assay [5], in assay [7] and in assay [9]. Besides, the concentration at half-maximal activity (AC50) in assay [4] was 18.1 µM (active); in [6], 31.2 µM (active); in assay [8], 19 µM (active).

Consider `[2H]C1([2H])[n+]2ccccc2-c2cccc[n+]2C1([2H])[2H]`, for which the result in [1], in assay [10], in [4], in assay [5], in [6] and in assay [7] was inactive. The result in assay [8] and in assay [9] was inactive.

In the case of `Oc1ccc(Cl)cc1Cc1ccccc1`, the AC50 is 13.6 µM (active) [middle of 5 runs] in assay [2]; 34.7 µM (active) [middle of 6 runs] in assay [4]; 33.8 µM (active) [middle of 7 runs] in assay [5]; 34.8 µM (active) [middle of 7 runs] in assay [6]; 14.5 µM (active) [middle of 5 runs] in assay [7]; 31.3 µM (active) [middle of 7 runs] in [8]. The AC50 in [9] is 33.6 µM (active) [middle of 7 runs]. Further, the compound was classed as inactive in [2], in [10], in assay [3] and in assay [7].

As for `O=C(O)CCCOc1ccc(Cl)cc1Cl`, the result in assay [1], in [2], in [10], in assay [4], in assay [5] and in assay [6] was inactive. For the same compound, the outcome in assay [7], in assay [8] and in [9] was inactive. Besides, the AC50 in [10] was 27 µM (active).

In the case of `OCCOc1ccccc1`, the compound was classed as inactive in assay [1], in assay [2], in assay [10], in [3], in assay [4] and in [5]. Besides, the result in assay [6], in [7], in [8] and in assay [9] was inactive.

As for `CC(C)OC(=O)Nc1cccc(Cl)c1`, the outcome in assay [1], in [2], in assay [10], in assay [3], in assay [4] and in assay [5] was inactive. In addition, the outcome in [6], in assay [7], in [8] and in assay [9] was inactive.

Turning to `CCC(C)(NC(=O)c1cc(Cl)c(C)c(Cl)c1)C(=O)CCl` (configuration not stated), the compound was called inactive in [1], in [2], in assay [10], in assay [3] and in [9]. Moreover, the AC50 in assay [4] is 8.28 µM (active); in assay [5] it was 33.8 µM (active); in [6], 21.1 µM (active); in [7], 13.8 µM (active); in assay [8], 3.57 µM (active).

`CC1(C)C(C=C(Cl)Cl)C1C(=O)OC(C#N)c1ccc(F)c(Oc2ccccc2)c1` (configuration not stated): the compound was called inactive in assay [1], in [2], in [10], in [3], in assay [4] and in assay [5]. The outcome in [6], in assay [8] and in assay [9] was inactive. Moreover, in [7], the AC50 was 7.95 µM (active).

Regarding `CCOC1Oc2ccc(OS(C)(=O)=O)cc2C1(C)C` (configuration not stated), the outcome in assay [1], in assay [2], in assay [10], in assay [3], in assay [4] and in assay [5] was inactive. In addition, the outcome in assay [7] and in [9] was inactive. In addition, the AC50 is 24.8 µM (active) in [6] and 23 µM (active) in [8].

As for `N#Cc1c(Cl)c(Cl)c(Cl)c(C#N)c1Cl`, the compound was called inactive in assay [1], in assay [2], in [10] and in assay [3]. Moreover, the half-maximal activity concentration (AC50) in [4] was 1.46 µM (active); in assay [5] it was 2.48 µM (active); in assay [6] it was 1.98 µM (active); in [7], 1.48 µM (active); in assay [8], 0.166 µM (active); in assay [9] it was 1.67 µM (active).

Consider `CNC(=O)Oc1ccccc1OC(C)C`, for which the call in [1], in assay [4], in assay [6], in [7], in assay [8] and in assay [9] was inactive. For the same compound, in assay [5], the AC50 was 5.51 µM (active).

With `CNC(=O)CSP(=S)(OC)OC`, the compound was classed as inactive in assay [1], in assay [4], in assay [5], in assay [6], in [7] and in assay [8]. Also, the result in assay [9] was inactive.
